# A selection: hits, their analogues and other compounds. The true share with any hit is near 12%.
# G9a inh – G9a (human) methyltransferase inhibition | Q96KQ7 | hit rate 8.8% among 350,000 | G9a H3K9 monomethylation, AlphaScreen, 2 h | Potency, µM (highest dose often 102 µM), actives largely listed as inhibitors | AID 504332; also: nearly all actives have a fitted effect of over 75% in size
#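 Step 1: enzyme (final 20 nM) with compound, 15 min RT. Step 2: substrate peptide 500 nM and SAM 20 uM, 2 h RT. Step 3: anti-H3K9me1 antibody and AlphaScreen beads, 10 min, then plate read.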
# JMJD2A Tudor – blocks the human JMJD2A Tudor domain. AlphaScreen JMJD2A-Tudor / H3K4me3 peptide binding. Potency, µM (series often up to 114 µM), most hits filed as inhibitors. hit rate 4.4% among 390,000. AID 504339; also: nearly all actives have a fitted effect of over 50% in size
# PLK1 PBD inh – PLK1 (human) polo-box domain binding inhibition | P53350 | Plk1 PBD binding of FITC phosphopeptide, fluorescence polarization | Potency, µM, most hits filed as inhibitors | hit rate 2.8% among 360,000; also: series mostly up to about 57 µM; nearly all actives have a fitted effect of over 65% in size
# HP1b chromo inh – blocks HP1-beta chromodomain binding to methylated histone tails; P83916; AlphaScreen HP1-beta / biotin-H3K9me3 peptide binding; Potency, µM (series often up to 114 µM), hits mostly inhibitors; hit rate 0.56% among 390,000; AID 540317; also: nearly all actives have a fitted effect of over 70% in size
# Target sequence (P83916 whole entry, looked up): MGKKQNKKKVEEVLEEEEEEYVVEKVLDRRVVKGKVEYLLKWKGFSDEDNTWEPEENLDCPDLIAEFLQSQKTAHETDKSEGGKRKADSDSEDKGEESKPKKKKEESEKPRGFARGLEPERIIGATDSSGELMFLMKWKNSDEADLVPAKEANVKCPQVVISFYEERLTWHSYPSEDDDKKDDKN
#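 Compound inhibition of the preformed complex between 50 nM HP1-beta and 50 nM biotinylated H3K9me3 peptide was read by AlphaScreen. Buffer was PBS pH 7.4 with 0.01% Tween-20. Incubations ran 30 min at room temperature, with 10 ug/mL donor/acceptor beads.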
# PI5P4K alpha inh – blocks human PI5P4K alpha kinase activity; PI5P4Kalpha enzyme, ADP-Glo luminescence, 60 min; active compounds read low; max response, %; hit rate 1.2% among 330,000; AID 652105; active = max response of -50% or lower; inconclusive = between -30% and -50%; inactive = -30% or higher; also: value at the top dose of about 77 µM
# Target sequence (P48426 whole entry, looked up): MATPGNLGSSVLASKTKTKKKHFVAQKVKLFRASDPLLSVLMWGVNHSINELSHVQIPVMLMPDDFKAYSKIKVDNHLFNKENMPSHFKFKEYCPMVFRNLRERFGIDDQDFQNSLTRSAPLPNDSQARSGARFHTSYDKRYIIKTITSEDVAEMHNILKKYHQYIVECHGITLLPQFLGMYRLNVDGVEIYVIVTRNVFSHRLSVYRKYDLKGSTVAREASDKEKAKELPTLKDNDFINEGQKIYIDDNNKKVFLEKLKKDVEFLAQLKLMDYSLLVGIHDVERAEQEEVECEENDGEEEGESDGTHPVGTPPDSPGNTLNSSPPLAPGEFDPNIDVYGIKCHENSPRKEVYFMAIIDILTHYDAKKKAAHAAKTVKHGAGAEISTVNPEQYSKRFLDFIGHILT
#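 Human PI5P4Kalpha with substrate in 0.038 M HEPES pH 7.4, 0.28 mM EGTA, 0.1% CHAPS, 5% DMSO; reaction started with 5 microM ATP (final), 60 min at room temperature. ADP formed read by ADP-Glo luminescence.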
# BAZ2B block – inhibitors of human BAZ2B bromodomain; hit rate 4.4% among 360,000; AlphaScreen BAZ2B-H3K14Ac peptide displacement; Potency, µM (titrated, usually from 114 µM), actives largely listed as inhibitors; Q9UIF8; also: nearly all actives have a fitted effect of over 60% in size
#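 Inhibition is scored as reduced AlphaScreen emission. The BAZ2B/b-H3(5-23)K14Ac complex (50 nM each) in PBS pH 7.4, 0.01% Tween-20 meets compound (up to 110 uM) for 30 min at RT before bead addition.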
# A number is an active result; . = inactive; ? = inconclusive; / = no result given; ! = not active in a repeat; [ ] = remark or other dose. Unless noted, calls follow the shape of the dose curve; as a rule, active = well fitted curve in the direction sought with a large enough effect; inconclusive = small, poorly fitted or top-dose-only effect, or another doubt; inactive = no such curve, though single readings can be large; an effect the other way counts as inactive or inconclusive.
SMILES,G9a inh,JMJD2A Tudor,PLK1 PBD inh,HP1b chromo inh,PI5P4K alpha inh,BAZ2B block
Oc1[nH]c(=S)sc1/C=C1\C(c2ccccc2)=Nc2ccccc21,2.5µM,16µM,.,.,-74,?
CS(=O)(=O)Nc1nnc(SCC(=O)N(c2ccccc2)c2ccccc2)s1,50µM,.,.,.,.,.
Fc1cccc(CSc2nnc3c(n2)[nH]c2ccccc23)c1,.,.,.,.,.,.
O=C(O)c1ccc(/C=N/NC(=S)NCCN2CCOCC2)cc1,.,32µM,.,.,.,.
O=C(Nc1ccccc1Cl)c1cc(C2CCCN(C(=O)c3cccs3)C2)on1 (stereo unspecified),/,/,.,/,.,/
Cc1cc([N+](=O)[O-])nn1CC(=O)Nc1cccc2nonc12,56µM,.,.,.,-73,?
Cn1c(=O)c(=O)n(C)c2cc(N3CCOCC3)c(NS(=O)(=O)c3ccc([N+](=O)[O-])cc3)cc21,?,?,19µM,.,?,79µM
CCCCN1C(=O)C(NC(C)=O)c2cc(Br)ccc21 (stereo unspecified),2.5µM,.,.,.,.,.
CN(C)Cc1ccccc1-c1cncnc1Nc1ccncc1,.[0.501 µM],/,/,/,/,/
Cc1nc(C)c(CCNC(=O)c2ccc(C(F)(F)F)cc2)s1,45µM,.,.,.,.,.
CCN1CCc2c(sc(NC(=S)NC(=O)c3ccco3)c2C(N)=O)C1,20µM,?,24µM,?,.,.
NOCC(=O)O,5.97µM!,22.4µM,.,.,.,?
CN(C(=O)COC(=O)c1ccc(C#N)cc1)c1ccccc1,50µM,.,.,.,.,.
COCC(C)n1c(C)cc(C(=O)COC(=O)c2cccn2C)c1C (stereo unspecified),/,.,.,.,.,/
O=C(c1ccc(N2CCOCC2)nc1)N1CCOCC1,.,.,.,.,/,.
C=C1C(=O)C=C2CN(C(=O)c3ccccc3)[C@@](Cc3ccc(F)cc3)(C(=O)OC)[C@@H]12,8.9µM,.,17µM,.,-77,.
CCOC(=O)c1[nH]c2ccccc2c1NC(=S)Nc1cccc(C)c1,39.8µM,?,.,.,.,?
Nc1nc(-c2ccccc2)c(-c2ccccc2)s1,40µM,?,?,.,.,.
CCCCCCC(NC(=O)Cc1ccc2ccccc2c1)C(=O)O (stereo unspecified),/,.,.,.,.,/
COc1cc(NC(=S)Nc2cccnc2)cc(OC)c1,16µM,.,24µM,.,.,.
C=CCc1ccccc1OCCNCCCOC,8.91µM,2.51µM,.,.,.,.
c1ccc(-c2nnc(N3CCN(c4ccccc4)CC3)nc2-c2ccccc2)cc1,12.6µM,?,.,.,.,?
CCC(CO)n1c(=S)[nH]c2cc(OC)c(OC)cc2c1=O (stereo unspecified),18µM,25µM,.,.,.,.
O=C(/C=C/c1ccco1)N1CCN(S(=O)(=O)c2cccs2)CC1,40µM,?,.,?,.,?
COc1ccc(-c2nc3ccc(Cl)cc3c(=O)n2Cc2ccccc2)cc1COc1ccc(NC(C)=O)cc1,/,.,/,/,/,/
SMILES,G9a inh,JMJD2A Tudor,PLK1 PBD inh,HP1b chromo inh,PI5P4K alpha inh,BAZ2B block
Nc1ccn(C2OC(CO)C(O)C2F)c(=O)n1 (stereo unspecified),/,/,.,/,.,/
Cc1cc(C)c(NC(=S)NC(CO)(CO)CO)c(C)c1,10µM,89µM,.,.,.,.
COc1cccc(/C=N/NC(=O)C(=O)NCc2cccnc2)c1OC,.,.,.,.,.,.
O=C(C(c1ccccc1)c1ccccc1)N1CCN(Cc2ccccn2)CC1,?,4µM,.,?,.,56µM
CC(C)OCCCNC(=O)C(=O)Nc1ccc2nc3n(c(=O)c2c1)CCCCC3,.,.,/,.,/,.
CCOc1ccc(C(CN2CCOCC2)C(C)=O)cc1OC (stereo unspecified),/,/,.,/,.,/
COc1ccc(-c2csc(Cc3nnc(N4CCOCC4)n3-c3ccccc3)n2)cc1,50µM,.,.,.,/,.
O=C(COc1ccccc1F)Nc1ccccc1C(=O)OCc1cc(=O)n2nc(C3CC3)sc2n1,.[12.7 µM],.,/,.,/,.
C/C(=N/Nc1ccc([N+](=O)[O-])cc1)c1c[nH]c2ccccc12,?,?,.,?,.,39.8µM
CC(C)NC(=O)N1CC2(CCN(S(=O)(=O)c3ccccc3)CC2)C1,.[12.7 µM],/,/,/,/,/
O=C(CCC(=O)N1CCN(S(=O)(=O)c2ccc3ccccc3c2)CC1)NCC(F)(F)F,.,.,.,.,.,.
COC(=O)c1sc2cccc(F)c2c1S(=O)(=O)N1CCN(c2cccc(C)c2)C(C)C1 (stereo unspecified),.,.,/,.,/,.
CC(C)Cn1c(N)c(C(=O)COC(=O)C2CCCCC2)c(=O)n(C)c1=O,?,25µM,24µM,.,.,.
CCCCCCCCN1C(=O)[C@H](CC(=O)NCc2ccccc2)C[C@@]2(C(=O)OC)CCCCC=C12,/,/,.,/,.,/
NC(=S)N/N=C/c1ccc(-c2ccc(Cl)c(Cl)c2)o1,.,.,.,.,.,?
Oc1ccccc1CN1CCC(C(O)(c2ccccc2)c2ccccc2)CC1,8.9µM,?,.,?,.,.
Cc1cccc(C(=O)Nc2ccc3nc(SCC(=O)N4CCCC4)sc3c2)c1,.,.,/,.,/,.
Cc1ccc(CNC(=O)c2oc3ccc(S(=O)(=O)N4CCCC(C)C4)cc3c2C)cc1 (stereo unspecified),.,.,/,.,/,.
Cn1nc(-c2ccccc2)cc1NC(=O)c1ccc(Cl)cc1,.[12.7 µM],.,.,.,.,.
COc1ccc2c(c1)cc(CNc1ccc(OC)c(OC)c1)c(=O)n2CC(=O)Nc1ccc(F)cc1,2.82µM,.,/,.,/,?
Cc1cccc(NC(=O)CSCC(=O)Nc2ccccc2N2CCCC2)c1,?,?,.,.,.,35µM
Nc1cc2c(cc1C(=O)c1ccccc1F)OCCO2,?,.,.,.,.,?
CCOC(=O)[C@]12CCCC=C1N(Cc1ccco1)C(=O)[C@H](CC(=O)NCc1cccc(C(F)(F)F)c1)C2,/,/,.,/,.,/
CC1CCN(CC(O)COc2ccc(OCC(O)CN3CCC(C)CC3)cc2)CC1 (stereo unspecified),/,.,.,.,.,.
CC(C)CCNc1c(-c2cccs2)nc2ccccn12,45µM,.,.,.,.,.
S=c1[nH]nc(-c2cc(-c3ccccc3)n[nH]2)n1/N=C/c1ccc(Cl)c(Cl)c1,?,50µM,?,.,.,45µM
O=C(Nc1ccc2nc3ccccc3nc2c1)c1ccc(Br)cc1,8.9µM,.,.,.,.,.

# Bioassay records (PubChem BioAssay)
